Source: PubChem BioAssay
The full list was thinned out, with hits kept by preference.
Tg IFNy HTS = blocks Toxoplasma gondii growth in the presence of IFN-gamma; Toxoplasma gondii growth in IFN-gamma-treated host cells; active compounds read low; activity change, negative = inhibition, % (concentration not given with the values); actives 3.8% (n = 69,000); AID 1259416; in the data active = activity change below about -70%, passing the limit was not always enough;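 also: host cells are HeLa cells infected with Toxoplasma gondii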
Active calls of the source: *; i = inactive; ! = not active in a repeat.

SMILES	Tg IFNy HTS
Cc1ccc(OCC(=O)NCCc2sc(-c3ccc(F)cc3)nc2C)cc1	-24
CCNC(=O)c1nc2c(s1)CCCN2c1ccccc1	-3
CCCCCCCC(=O)Nc1nnc(Sc2ccnc3cc(Cl)ccc23)s1	-94*
CC(=O)O[C@@H]1C[C@H]2C(C)(C)C(=O)C=C[C@]2(C)[C@H]2CC[C@@]3(C)[C@H](c4ccoc4)OC(=O)[C@H]4O[C@]43[C@@]21C	52
Cc1ccc(S(=O)(=O)Nc2ccc3c(c2)CCC(=O)N3CC(C)C)c(C)c1	-86*
COc1cccc(C(=O)N2CCc3ncnc(N4CCCC4)c3CC2)c1	-12
CC(C)(C)CC(C)(C)NC(=O)C(Sc1ccccc1N)c1ccccc1 (stereo not given)	-88*
Nc1nnc(SCc2ccccn2)s1	5
COc1ccc(-c2cc(C(F)(F)F)n3nc(-c4cccs4)cc3n2)cc1	-51
Cc1cc2nc(CN(C)Cc3nc(-c4cc5c(cc4Cl)OCO5)oc3C)[nH]c2cc1C	-24
Cc1ccc(-c2coc(-c3ccc(NC(=O)Nc4ccc(F)cc4)cc3)n2)cc1	29
O=C(c1ccco1)N(CCc1ccccc1)c1nc(-c2ccccc2)cs1	-20
Cc1cccc(-c2nnc(-c3nc(NC4CCS(=O)(=O)C4)c4ccccc4n3)o2)c1 (stereo not given)	-96*
CCCCC1C=CCN1C(=O)c1c(O)cccc1O (stereo not given)	2
Cc1ncc(C(=O)N2CCC(c3cc4nc(C(C)C)cc(C(F)(F)F)n4n3)CC2)c(C)n1	-3
COCCNC(=O)c1ccc(-c2nc(CN3CCc4ccccc43)c(C)o2)cc1	160
NS(=O)(=O)c1ccc(NC(=O)Nc2ccc(F)cc2)cc1	25
CSc1ccc(-c2noc(-c3c(O)c4cc(C)ccc4[nH]c3=O)n2)cc1	17
CN(C)[C@@H]1C[C@@H](CO)N(C(=O)c2[nH]nc(N)c2-c2ccccc2)C1	-3
COc1ccc(CC(=O)N2CCC3(CC2)Nc2cc(OC)ccc2-n2cccc23)cc1	51
CC(C)CC(=O)N1CCC2(CC1)CC(CC(=O)NC1CC1)c1ccccc1O2 (stereo not given)	-57
C=CC(=O)N1CCC[C@@H](n2nc(-c3ccc(Oc4ccccc4)cc3)c3c(N)ncnc32)C1	-79*
COCC(=O)N1CCCN(Cc2cccc(OC)c2O)CC1	6
CCCNC(=O)c1ccc2ccc(N3CCN(C(=O)N(C)C)CC3)n2c1	-1
CCc1ccc(CN2C[C@H](OCC(=O)N(C)C)[C@@H]3COC[C@@H]32)o1	76
SMILES	Tg IFNy HTS
Cc1cc(C)n(CC(O)Cn2c3ccc(Cl)cc3c3cc(Cl)ccc32)n1 (stereo not given)	-36
CCN1c2ccc(C)cc2C(=O)NC12CCN(C(=O)c1ccc(C)cc1)CC2	23
Cc1nc2nc(CC(=O)Nc3nc4c(s3)CCCCCC4)[nH]n2c(=O)c1C	-39
CN(Cc1cccnc1)C1CCN(C(=O)c2ccccn2)C(C(=O)O)C1 (stereo not given)	-74*
C[C@@H]1CCCCO[C@@H](CN(C)Cc2ccncc2)[C@H](C)CN([C@@H](C)CO)C(=O)c2cc(NC(=O)Cc3ccccc3)ccc2O1	120
O=C(Nc1ccc(F)cc1F)c1nc(Nc2ccc(Cl)cc2)c2ccccc2n1	15
CC1CCN(S(=O)(=O)c2ccc3c(ccc(=O)n3CC(=O)NC3CCCc4ccccc43)c2)CC1 (stereo not given)	-32
COc1ccc(CNC(=O)Cn2ncc3c(N4CCCCC4)ncnc32)cc1OC	170
CC(=O)N1CCC(C(=O)N2CCc3cc(-c4csc(C5CC5)n4)ccc32)CC1	45
CN(C)C(=O)c1cnc2n1CCN(c1cc(C(F)(F)F)ncn1)C2	76
COc1ccc(C)cc1NC(=O)Cn1ncc2c(N3CCCCCC3)ncnc21	-91*
CS(=O)(=O)N1CCC2(CC1)CC(c1cccnc1)C(=O)N2 (stereo not given)	-6
CC1(C)Cc2ccccc2-c2nc(-c3ccccc3)oc(=O)c21	6
CCc1cc(CNC(=O)c2ccc(C)c(-n3nc(C)cc3C)c2)on1	13
O=c1cc(CCn2cccn2)nc(-c2ccc(CN3CCNCC3)cc2)[nH]1	-2
O=C(c1ccc(CN2CCOCC2)cc1)N1CCN(C2CC2)CC1	13
O=C(CNCc1ccco1)Nc1ccc(S(=O)(=O)N2CCOCC2)cc1	-19
CCOC(=O)CSc1nc(NCc2ccc(OC)cc2)c2ccccc2n1	-9
CCn1c(=O)c(-c2nc(-c3cccc(F)c3)no2)c(O)c2ccc(F)cc21	-55
Cc1nc(-c2ccc(F)cc2)sc1CCNC(=O)c1ccccc1	-26
NCCC(=O)N1c2ccccc2Sc2ccccc21	32
CCCC(=O)Nc1ccc2c(c1)C(=O)N(C)C[C@@H](OC)[C@H](C)CN(C(=O)c1ccccn1)[C@H](C)CO2	4
Cc1ccc(SCc2ccccc2C(=O)Nc2cc(Cl)ccc2O)cc1	-75*
O=c1ccc2cc(S(=O)(=O)N3CCCC3)ccc2[nH]1	i
CCCCCCCCc1ccc(-c2ccc(C(=O)O)cc2)cc1	23
SMILES	Tg IFNy HTS
Cc1oc(-c2ccc(C(=O)NCCc3cccs3)cc2)nc1CN1CCc2ccccc21	-89*
CCOc1ccccc1NC(=O)c1nnn(Cc2nc(-c3cccc(OC)c3OC)oc2C)c1C	-79*
O=C(O)c1c(S(=O)(=O)N2CCCOCC2)sc2c1CCNC2	-2
Cc1ncc(CN2CCC(c3nn(C)c(=O)n3-c3ccccc3)CC2)s1	-6
Cc1ccccc1-c1nc(CN2CCN3CCNC(=O)C3C2)c(C)o1 (stereo not given)	-5
Cc1noc(C)c1S(=O)(=O)N1CCCC(c2cc(CN(C)C)n(C)n2)C1 (stereo not given)	-28
O=C(O)Cn1cc(CN2CCCC2)c2ccccc21	-43
CS(=O)(=O)Nc1ccc(C(=O)O)cc1	-1
Cc1ccc(Nc2nc(Nc3ccc(C)cc3)nc(Sc3nncn3C)n2)cc1	-75*
Cc1ccc(S(=O)(=O)CCC(=O)NCCn2nc(C)c(Cl)c2C)cc1C	-3
CCc1csc(CNC2CCN(CC(C)C)CC2)n1	0
COCc1nc(NCc2cc3c(cc2OC)CCC3)c2cnn(C)c2n1	-43
CCOc1ccc(-c2nc(CN3CCN(C(=O)Nc4ccc(C)c(C)c4)CC3)c(C)o2)cc1	2
CCSc1nsc(NC(=O)CN2CCC(Oc3cccc(F)c3)CC2)n1	12
c1cncc(COC2CCCN(Cc3cnc(-c4ccco4)nc3)C2)c1 (stereo not given)	10
COCCNC(=O)C1CN(Cc2ccncc2)Cc2ccnn2C1 (stereo not given)	8
C=CCn1c(=O)c(C(=O)NCCc2ccc(OCC)c(OCC)c2)c(O)c2ccccc21	49
C=CC(=O)Nc1ccc2c(c1)CCC(=O)N2CCC	-11
Cc1ccc(N2CCC3(CC(=O)N(c4ccc(C#N)cc4)C3)C2)nn1 (stereo not given)	-7
CCC(=O)Nc1ccc2c(c1)OC[C@H](C)N(Cc1ccccc1)C[C@@H](C)[C@@H](OC)CN(C)C2=O	211
COc1ccccc1-c1cccc(-c2nc(C(=O)NCc3ccncc3)cc3c2[C@H](CCO)N([S@@](=O)C(C)(C)C)C3)c1	-2
Cc1ccc(-c2nnc(-c3nc(Nc4ccc(F)cc4)c4ccccc4n3)o2)cc1	149
Cc1nc(-c2ccccc2)nc2c1COCC21CCN(C(=O)CCC(C)C)C1 (stereo not given)	-36
Cc1oc(-c2ccc(C(=O)NCCc3ccc(Cl)cc3)cc2)nc1CN1CCc2ccccc21	-64
Cc1ccc(C2(O)CCN(CC3CC=CCC3)CC2)nc1 (stereo not given)	69
Cc1oc(-c2ccccc2)nc1Cn1nnc(C(=O)Nc2cc(F)ccc2F)c1C	1
CCc1ccccc1NC(=O)N1CCC2(CC1)Nc1cc(F)ccc1-n1cccc12	9
Cn1nccc1-c1cc(C(=O)Nc2nc(-c3ccccn3)cs2)c2ccccc2n1	-101*
COc1ccc2cc(CN3CCCC(O)(CO)CC3)ccc2c1 (stereo not given)	5
Cc1cccc(Nc2nc(C(=O)NCc3cccc(Cl)c3)nc3ccccc23)c1	-96*
